# Results filed as inconclusive are left out. Calls of active or inactive are those of the source. Calls come from the whole dose curve; as a rule, active = well fitted inhibition curve with a large enough effect; inconclusive = small, poorly fitted or top-dose-only effect; inactive = flat fitted curve, though single readings scatter.
# Target: Calcium and integrin-binding protein 1 (Homo sapiens) (UniProt Q99828)
# Test: Primary qHTS for Identification of Calcium Integrin Binding Protein 1 (CIB1) Competitor (AID 1508620);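 note: GST tagged CIB1 binding a fluorescein labelled alphaIIb integrin peptide tracer; top concentration of the series differs between compounds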
# Conditions: CIB1-GST / FITC-alphaIIb peptide fluorescence polarization; series mostly up to 114 µM; activity change, negative = inhibition: at the top concentration
# Method in brief: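 Fluorescence polarization competition: CIB1-GST (1 uM final) preincubated with compound 15 min at room temperature, then FITC-labeled alphaIIb peptide (100 nM final) added for another 15 min. Polarization read at Ex 480/Em 540.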
# % is set by controls: 0 for no effect and ±100 for the full control effect.
# Calcium and integrin-binding protein 1 (Homo sapiens), sequence (Q99828 whole entry, looked up): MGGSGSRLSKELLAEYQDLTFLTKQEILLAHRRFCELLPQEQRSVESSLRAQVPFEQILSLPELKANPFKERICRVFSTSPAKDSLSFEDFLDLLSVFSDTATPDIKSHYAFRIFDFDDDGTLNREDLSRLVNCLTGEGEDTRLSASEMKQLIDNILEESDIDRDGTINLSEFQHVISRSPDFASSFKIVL
row,Structure (SMILES),"activity change, negative = inhibition"
1,C[C@@H]1O[C@@H](OC[C@H]2O[C@@H](OC(CCCCc3ccc(O)cc3)CCc3ccc(O)cc3)[C@H](O)[C@@H](O)[C@@H]2O)[C@H](O)[C@H](O)[C@H]1O (some centres not stated),-2.03% [at 30.2 µM] (inactive)
2,O=C1C=CC2OC(c3ccccc3)C(O)C2O1 (configuration not stated),-8.79% (inactive)
3,C=C1CN(Cc2ccc(C(=O)Nc3ccccc3N)cc2)C(=O)c2ccccc21,-3.54% (inactive)
4,COC(=O)C1=CO[C@@H](O[C@@H]2O[C@H](CO)[C@@H](O)[C@H](O)[C@H]2O)[C@H]2[C@@H]1C=C[C@@]21C=C([C@H](C)O)C(=O)O1,4.48% [at 57.7 µM] (inactive)
5,Cc1ccc(-c2ccc3ncc4c(c3n2)n(C2CCN(C(=O)[C@H](C)O)CC2)c(=O)n4C)cn1,0.0499% (inactive)
6,O=S(=O)(NCC1CC1)c1ccc(Nc2nccc(N3CCCc4cc(O)ccc43)n2)cc1,-0.482% (inactive)
7,CC(=O)O[C@@H]1c2c(C)coc2C(=O)[C@@]23O[C@@H]2CC[C@H](C)[C@@]13C,0.978% (inactive)
8,C=C[C@H]1C(O[C@@H]2O[C@H](CO)[C@@H](O)[C@H](O)[C@H]2O)OC=C2C(=O)N3CCc4c([nH]c5ccccc45)C3CC21 (some centres not stated),32.4% [at 57.7 µM] (inactive)
9,C/C=C/C=C/C(O)=C1\C(O)=C(C)C(=O)[C@@]2(C)OC(=O)[C@@](C)(NC(=O)/C=C/C(=O)O)[C@@H]12,-5.19% [at 57.7 µM] (inactive)
10,COc1c2c(c(C)c3c1C(=O)OC3)OC1(C)CC(O)C34OC(OC)(OC3(C)C)C(O)CC4(C)C1C2 (configuration not stated),0.462% [at 57.7 µM] (inactive)
11,O=C1NC(Cc2c[nH]c3ccccc23)C(=O)NC1Cc1c[nH]c2ccccc12 (configuration not stated),3.47% [at 57.7 µM] (inactive)
12,COc1ccc(CN2C(=O)C(=O)c3cc(S(=O)(=O)N4CCC[C@H]4COc4cccnc4)ccc32)cc1,-7.66% (inactive)
